Reference: PubChem BioAssay AID651871 (Sanford-Burnham Center for Chemical Genomics, 2012)
“And” between values parts separate entries of the source, which are not always exact repeats. Equal entries are not always repeated.

Test system: HL-1
Test: cardiomyocyte survival under oxidative or metabolic stress – cell-based, panel, H9c2 and HL-1, ATP luminescence, set 2, SAR follow-up (AID 651871);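 note: cells exposed to stressor for 2 h before ATP readout; reference of the scale not given here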
Conditions: H9c2/HL-1 cardiomyocytes, 2-deoxyglucose stress, with 2-deoxyglucose; run 7, at 79 µM (top of the series)

Structure (SMILES) | activity (protection/inhibition)
CCOC(=O)c1cccc(NC(=O)CNC(=O)c2cc(-c3cc(OC)c(OC)c(OC)c3)nc3ccccc23)c1 | 54.3%
COc1ccc2nc(-c3cc(OC)c(OC)c(OC)c3)cc(C(=O)NCC(=O)Nc3ccc(C(C)=O)cc3)c2c1 | 38%
COc1ccc2c(c1OC)C(=O)N1c3ccccc3C(=O)N(Cc3cccc(Cl)c3Cl)C21 (stereo not drawn) | 48.9% and 20.1% and -9.92%
